“And” between values parts separate entries of the source, which are not always exact repeats. Equal entries are not always repeated. Some structures have more than one record in an assay (separate samples or runs), and their calls can disagree. The source made the active and inactive calls.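 The calls were made as follows, unless noted: active = thallium flux through the channel raised or lowered by more than 3 SD from vehicle-only wells, actives on both sides; inactive = the rest.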
Key:
[1] = blockers of polyQ-driven CASP3 activation – cell-based (AID 1583); settings: polyglutamine-induced caspase-3 activation, cell assay; stronger effect = higher value;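 tested at 10 µM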
[2] = yeast 75Q aggregation reduction – 75Q-TubU reporter (AID 1593); settings: Yeast 75Q polyglutamine aggregation reporter
[3] = blockers of cytochrome c efflux from mitochondria – biochemical, purified mitochondria (AID 1603); settings: stronger effect = lower value;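 also: mouse liver mitochondria challenged with calcium chloride; signal normalized to the plate average as 100%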
[4] = polyglutamine aggregate formation blockers (AID 1604); settings: polyglutamine-induced protein aggregation inhibition assay; stronger effect = higher value; tested at 2.5 µM
[5] = glutamate transport activators, MN-1 cells, MN-1 cell line (AID 1612); settings: MN-1 motor neuron cells, stronger effect = higher value;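 also: tested at 1 µM final; 0% = mean of DMSO vehicle wells on each plate; positive means more glutamate uptake than control and negative means less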
[6] = signal quenchers or enhancers, Cy5 substrate/SSB – biochemical, NIH Clinical Collection, E. coli SSB, artefact control for HCV NS3 helicase inhibitor project (AID 743268; call rule not given here); settings: Cy5-oligo bound E. coli SSB, fluorescence interference
[7] = system: Hepatitis C virus NS3 helicase; experiment: blockers of NS3h binding to DNA – biochemical, fluorescence polarization, NIH Clinical Collection, primary screen (AID 743270; call rule not given here); settings: NS3 helicase binding to Cy5-dT15 DNA, stronger effect = higher value, concentration not given here
[8] = molecular target: Single-stranded DNA-binding protein (Escherichia coli (strain K12)) (UniProt P0AGE0); experiment: SSB-ssDNA binding inhibitors – biochemical, fluorescence polarization, NIH Clinical Collection, counter-screen for HCV NS3 helicase inhibitor project (AID 743271; in the data active = inhibition above about 28%); settings: E. coli SSB-DNA binding, stronger effect = higher value, concentration not given here
[9] = compounds distorting NS3 helicase fluorescence signal – biochemical, NIH Clinical Collection, artefact control for HCV NS3 helicase inhibitor project (AID 743272; call rule not given here;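 also: HCV NS3 helicase with a Cy5 labelled single stranded DNA probe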); settings: fluorescence interference counterscreen, HCV NS3 helicase assay; stronger effect = lower value
[10] = galactose survival enhancers in mitochondrial complex I cybrids – cell-based, galactose medium, ATP luminescence, primary screen (AID 1645843;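 active = z-score of at least 1.8 in each of two replicates, scored against plate mean and spread of sample wells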;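 also: positive z means more ATP and so rescue of galactose-driven cybrid death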); settings: complex I mutant cybrid cells, 72 h, stronger effect = higher value
F380Y/beta4 = experiment: BK channel mutant inhibitors and activators – cell-based, U2OS BacMam, thallium flux, beta subunits, selectivity assay, profiling panel (AID 1259406); settings: U2OS BacMam BK variants, at 30 µM;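 also: initial slope of Thallos dye fluorescence rise after thallium is added; log ratio against the mean of 0.3% DMSO vehicle wells on the same plate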
[11] = molecular target: Calcium-activated potassium channel subunit alpha-1 (Homo sapiens) + Leucine-rich repeat-containing protein 26 (Homo sapiens) (UniProt Q12791+Q2I0M4); experiment: as above; settings: U2OS BacMam BK variants, F380Y/Slo1WT/gamma1, at 30 µM
R275C = experiment: as above; settings: U2OS BacMam BK variants, at 30 µM
R275C/beta1 = experiment: as above; settings: U2OS BacMam BK variants, at 30 µM
R275C/beta2Delta = experiment: as above; settings: U2OS BacMam BK variants, at 30 µM
R275C/beta4 = experiment: as above; settings: U2OS BacMam BK variants, at 30 µM
R275C/Slo1WT/beta2 = experiment: as above; settings: U2OS BacMam BK variants, at 30 µM

Sequence of Calcium-activated potassium channel subunit alpha-1 (Homo sapiens) + Leucine-rich repeat-containing protein 26 (Homo sapiens) (Q2I0M4 whole entry, looked up, one chain of several): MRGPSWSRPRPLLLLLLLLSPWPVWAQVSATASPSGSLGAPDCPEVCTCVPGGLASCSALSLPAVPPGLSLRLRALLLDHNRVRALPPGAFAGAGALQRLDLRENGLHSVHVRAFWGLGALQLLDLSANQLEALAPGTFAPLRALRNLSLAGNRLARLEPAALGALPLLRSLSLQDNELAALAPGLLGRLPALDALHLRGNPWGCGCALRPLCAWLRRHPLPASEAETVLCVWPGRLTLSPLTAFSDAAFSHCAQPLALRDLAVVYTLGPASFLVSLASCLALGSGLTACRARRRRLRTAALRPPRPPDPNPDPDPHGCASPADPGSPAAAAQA

Row | Compound | inhibition [1] [%] | score [2] | cytochrome c release ratio [3] | inhibition of aggregation [4] [%] | glutamate uptake change [5] [%] | fluorescence ratio [6] | inhibition [7] | inhibition [8] | fluorescence ratio [9] | z-score [10] | log fold change Tl+ flux (F380Y/beta4) | log fold change Tl+ flux [11] | log fold change Tl+ flux (R275C) | log fold change Tl+ flux (R275C/beta1) | log fold change Tl+ flux (R275C/beta2Delta) | log fold change Tl+ flux (R275C/beta4) | log fold change Tl+ flux (R275C/Slo1WT/beta2)
1 | NC12CC3CC(CC(C3)C1)C2 | -8.1 | 1.77 | 0.94 | 63.2 | -5.28 | 0.99 (inactive) | -0.45% (inactive) | -1.24% (inactive) | 0.97 (inactive) | 0.28 (inactive) and 0.225 (inactive) and 0.335 (inactive) | 0.0492 (inactive) | 0.0152 (inactive) | -0.00425 (inactive) | 0.0102 (inactive) | 0.045 (inactive) | -0.0136 (inactive) | 0.0148 (inactive)
2 | c1ccc([C@H]2CN3CCSC3=N2)cc1 | 60.8 | 1.41 | 0.88 | 72.2 | 4.54 |  |  |  |  | 0.83 (inactive) and -0.1 (inactive) |  |  |  |  |  |  | 
3 | N=C(N)c1ccc(OCCCCCOc2ccc(C(=N)N)cc2)cc1 | -13.3 | 0.69 | 2.1 | 62.8 | 6.93 |  |  |  |  | -0.685 (inactive) |  |  |  |  |  |  | 
4 | Clc1cccc(Cl)c1NC1=NCCN1 | 5.5 | 1.4 | 1.31 | 86.9 | 13.8 | 1.05 (inactive) | -2.77% (inactive) | -2.41% (inactive) | 1.02 (inactive) |  | -0.00138 (inactive) | 0.0127 (inactive) | -0.0635 (inactive) | 0.000941 (inactive) | -0.00732 (inactive) | 0.0373 (inactive) | 0.0101 (inactive)
5 | CN1C(C(=O)Nc2ccccn2)=C(O)c2ccccc2S1(=O)=O | -2.37 | 0.27 | 1.16 | 83.1 | -13.7 | 1.01 (inactive) | 1.98% (inactive) | 1.44% (inactive) | 0.98 (inactive) |  | -0.0159 (inactive) | 0.00877 (inactive) | 0.0414 (inactive) | 0.0251 (inactive) | -0.00889 (inactive) | 0.00622 (inactive) | -0.000416 (inactive)
6 | CC[C@H](C)C(=O)O[C@H]1C[C@@H](C)C=C2C=C[C@H](C)[C@H](CC[C@@H]3C[C@@H](O)CC(=O)O3)[C@H]21 | -14.6 | -1.08 | 0.75 | 26.5 | -19 | 1.1 (inactive) | 3.18% (inactive) | 3.34% (inactive) | 0.96 (inactive) | -0.3 (inactive) and -0.62 (inactive) and -0.095 (inactive) | -0.0805 (inactive) | 0.025 (inactive) | -0.0727 (inactive) | 0.0657 (inactive) | 0.0172 (inactive) | 0.0477 (inactive) | -0.0508 (inactive)
7 | CCN(CC)CCCC(C)Nc1ccnc2cc(Cl)ccc12 (centres undefined) | 9.86 | 1.1 | 1.15 | 68.5 | -7.63 |  |  |  |  | -1.02 (inactive) and -1.18 (inactive) |  |  |  |  |  |  | 
8 | Cc1noc(NS(=O)(=O)c2ccc(N)cc2)c1C | 16.5 | 1.57 | 0.89 | 1.83 | -4.32 |  |  |  |  | -0.585 (inactive) and 0.925 (inactive) | -0.0245 (inactive) | 0.0135 (inactive) | -0.023 (inactive) | -0.0138 (inactive) | 0.00261 (inactive) | -0.0229 (inactive) | -0.0743 (inactive)
9 | CC(C)NCC(O)c1ccc(O)c(O)c1 (centres undefined) | 19.5 | 1.1 | 0.68 | 84.7 | -0.29 | 1.01 (inactive) | -5% (inactive) | -0.48% (inactive) | 0.95 (inactive) |  | 0.0647 (inactive) | -0.00786 (inactive) | 0.0272 (inactive) | -0.0419 (inactive) | 0.00121 (inactive) | 0.0195 (inactive) | -0.00526 (inactive)
10 | Oc1ccc(/C=C/c2cc(O)cc(O)c2)cc1 |  |  |  |  |  | 0.95 (inactive) | -2.84% (inactive) | -2.76% (inactive) | 0.93 (inactive) | 2.52 (active) and 1.26 (inactive) | 0.154 (active) | 0.0893 (inactive) | 0.00518 (inactive) | 0.139 (active) | 0.139 (active) | 0.092 (active) | 0.0308 (inactive)
11 | CCC1(c2ccccc2)C(=O)NCNC1=O | 9.61 | 1.24 | 1.19 | 63 | -24.4 | 1.04 (inactive) | -2.27% (inactive) | -0.48% (inactive) | 0.97 (inactive) | 1.15 (inactive) and 0.365 (inactive) and 1.9 (inactive) | 0.00245 (inactive) | 0.023 (inactive) | -0.0184 (inactive) | -0.0109 (inactive) | -0.0215 (inactive) | 0.0127 (inactive) | -0.0237 (inactive)
12 | c1ccc(CC2=NCCN2)cc1 | 7.62 | 1.26 | 1.14 | 87 | 1.58 | 1.05 (inactive) | -2.27% (inactive) | -0.48% (inactive) | 1.01 (inactive) | 0.495 (inactive) | -0.03 (inactive) | -0.0313 (inactive) | -0.0482 (inactive) | 0.0322 (inactive) | -0.00877 (inactive) | 0.0215 (inactive) | 0.0521 (inactive)

From PubChem BioAssay
